Laboratory results: the supplement of paper PMC3545927
Some of the results follow. The hit rate among all sequences tested is not known here.

Biological target: furin, P09958
Assay: furin cleavage Z-score vs untreated control; higher = more cleavage, active = 3.5 or more, inactive = 1 or less, 8 variable residues between constant flanks
Outline: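 Furin-free reactions served as the baseline for the cleavage Z-score, which is the log read count lowess-adjusted and scaled by median absolute deviation. Counts came from released DNA, adapter-tagged by PCR and sequenced. Purified furin had cut 8-mer peptides fused to a cDNA oligonucleotide on magnetic beads during 7.5, 15 or 30 min at 1:10 enzyme:substrate.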
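Note: purified furin at 1:10 enzyme:substrate in 50 mM HEPES pH 7.5.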

Chain of furin, P09958 (P09958 whole entry): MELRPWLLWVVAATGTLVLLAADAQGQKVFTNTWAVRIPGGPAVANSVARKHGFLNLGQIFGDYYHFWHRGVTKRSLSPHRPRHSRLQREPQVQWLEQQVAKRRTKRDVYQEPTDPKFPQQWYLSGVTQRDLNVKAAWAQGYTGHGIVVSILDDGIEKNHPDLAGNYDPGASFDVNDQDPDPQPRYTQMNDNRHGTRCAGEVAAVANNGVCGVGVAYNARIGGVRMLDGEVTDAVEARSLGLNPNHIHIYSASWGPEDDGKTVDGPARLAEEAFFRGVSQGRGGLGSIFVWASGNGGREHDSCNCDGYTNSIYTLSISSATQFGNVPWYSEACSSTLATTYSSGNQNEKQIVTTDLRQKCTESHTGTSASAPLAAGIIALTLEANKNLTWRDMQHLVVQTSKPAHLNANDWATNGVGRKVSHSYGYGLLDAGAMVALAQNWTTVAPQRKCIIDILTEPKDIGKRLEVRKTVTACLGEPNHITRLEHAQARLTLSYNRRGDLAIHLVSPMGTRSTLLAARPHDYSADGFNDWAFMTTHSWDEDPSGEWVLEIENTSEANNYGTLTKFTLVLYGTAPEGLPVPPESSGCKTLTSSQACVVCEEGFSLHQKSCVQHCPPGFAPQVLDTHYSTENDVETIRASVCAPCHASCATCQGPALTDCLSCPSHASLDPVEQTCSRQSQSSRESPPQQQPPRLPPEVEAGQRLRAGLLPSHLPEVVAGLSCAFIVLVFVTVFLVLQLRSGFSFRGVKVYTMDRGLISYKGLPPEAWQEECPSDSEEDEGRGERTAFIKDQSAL

Sequence | furin cleavage Z-score (7.5 min) | furin cleavage Z-score (15 min) | furin cleavage Z-score (30 min)
CAHQWISSECAGNASASA [HC1141] | -0.592 (inactive) | -1.1 (inactive) | 0.453 (inactive)
CAKWEYVVLLAGNASASA [HC518] | 0.0863 (inactive) | -1.74 (inactive) | -0.726 (inactive)
CAFPMRSKKIAGNASASA [FS-771] | -1.66 (inactive) | 0.142 (inactive) | -0.16 (inactive)
CAANRRMKRIAGNASASA [FS-750] | 7.06 (active) | 9.01 (active) | 7.77 (active)
CADDERSKRIAGNASASA [FS-221] | 0.272 (inactive) | 0.273 (inactive) | -0.987 (inactive)
CAVPRRSKRIAGNASASA [FS-513] | 6.01 (active) | 7.79 (active) | 6.97 (active)
CALVVRGPPGAGNASASA [FS-1846] | -0.565 (inactive) | -0.565 (inactive) | -0.843 (inactive)
CALRAWRHRAAGNASASA [HC1619] | 2.05 | 0.378 (inactive) | 0.854 (inactive)
CASHHRHRRGAGNASASA [FS-1410] | 9.65 (active) | 10.8 (active) | 9.31 (active)
CAHHHRHRRAAGNASASA [FS-1006] | 9.03 (active) | 6.62 (active) | 5.92 (active)
CAHHHRHHRAAGNASASA [FS-1336] | 2.38 | 2.68 | 3.58 (active)
CASLERLRRGAGNASASA [FS-296] | 0.592 (inactive) | 0.0398 (inactive) | 0.764 (inactive)
CAMKECSQHLAGNASASA [HC1694] | -0.048 (inactive) | -0.457 (inactive) | -0.785 (inactive)
CATTPCSNSWAGNASASA [HC1901] | 0.617 (inactive) | 0.249 (inactive) | 1.55
CARQKREWVKAGNASASA [FS-2753] | 3.59 (active) | 6.92 (active) | 8.88 (active)
CARQKREWIKAGNASASA [FS-2752] | 4.32 (active) | 5.62 (active) | 9.03 (active)
CAEKKRKFIKAGNASASA [FS-2119] | -0.691 (inactive) | -0.493 (inactive) | -0.629 (inactive)
CAMEECWQHLAGNASASA [HC27] | 1.1 | 1.46 | 0.479 (inactive)
CAYSPGEINRAGNASASA [HC1609] | -1.45 (inactive) | 1.01 | -0.452 (inactive)
CAEVDCHRPSAGNASASA [HC2351] | 0.842 (inactive) | 0.436 (inactive) | 0.244 (inactive)
CARPSRSGGRAGNASASA [FS-2287] | -1.07 (inactive) | -0.551 (inactive) | -0.606 (inactive)
CARKKKSISLAGNASASA [FS-1855] | 0.218 (inactive) | 1.42 | 3.47
CARISRSLHQAGNASASA [FS-3190] | 6.79 (active) | 8.81 (active) | 8.11 (active)
CARISRSISEAGNASASA [FS-2033] | 7.46 (active) | 8.18 (active) | 7.34 (active)
CAQGSRSLTPAGNASASA [HC718] | 0.532 (inactive) | -0.507 (inactive) | 0.396 (inactive)

Sequence | furin cleavage Z-score (7.5 min) | furin cleavage Z-score (15 min) | furin cleavage Z-score (30 min)
CATGLIHLHQAGNASASA [HC504] | 0.174 (inactive) | 0.0378 (inactive) | -0.549 (inactive)
CARATRKTSEAGNASASA [HC184] | -0.121 (inactive) | -1.01 (inactive) | -1.25 (inactive)
CARPSRSISLAGNASASA [FS-3027] | 3.14 | 4.81 (active) | 5.36 (active)
CADQLEQALDAGNASASA [HC1589] | -1.05 (inactive) | -1.96 (inactive) | -1.11 (inactive)
CATHVTGGSAAGNASASA [HC353] | -0.463 (inactive) | -0.337 (inactive) | -2.02 (inactive)
CAKDVVCCSMAGNASASA [HC2114] | 0.322 (inactive) | 0.43 (inactive) | -1.58 (inactive)
CADSVDAKPDAGNASASA [CS1] | -0.899 (inactive) | -0.697 (inactive) | -0.815 (inactive)
CARQRRVRRRAGNASASA [FS-1160] | 6.79 (active) | 6.89 (active) | 6.35 (active)
CAPTTRVRRRAGNASASA [FS-702] | 9.76 (active) | 10.9 (active) | 9.44 (active)
CARQRRVPGNAGNASASA [FS-2768] | 1.18 | -0.0341 (inactive) | 0.472 (inactive)
CARQRRIYKTAGNASASA [FS-2590] | -1.61 (inactive) | -1.71 (inactive) | -0.22 (inactive)
CAGPGRVRRRAGNASASA [FS-28] | 8.24 (active) | 9.49 (active) | 7.22 (active)
CAPSPRQARRAGNASASA [FS-1246] | 0.263 (inactive) | 2.43 | 2.92
CARIKKWLEHAGNASASA [FS-1721] | -1.04 (inactive) | 0.181 (inactive) | 1.15
CAMEEESQHLAGNASASA [HC13] | 1.19 | 0.958 (inactive) | 0.124 (inactive)
CATTPCSGSFAGNASASA [HC1927] | -0.645 (inactive) | -1.19 (inactive) | 0.309 (inactive)
CAVSCQRGYKAGNASASA [HC1165] | -0.75 (inactive) | 0.637 (inactive) | 1.1
CAMEECSQHTAGNASASA [HC1778] | -0.696 (inactive) | 1.17 | 0.869 (inactive)
CADHWRSRRTAGNASASA [FS-646] | 2.11 | 1.9 | 3.67 (active)
CARFRRIRGEAGNASASA [FS-2491] | -0.28 (inactive) | -0.376 (inactive) | -0.341 (inactive)
CADHEVVTSTAGNASASA [HC2295] | 0.352 (inactive) | -1.49 (inactive) | 1.29
CAEAYRSRRTAGNASASA [FS-1116] | 1.35 | 1.26 | 3.71 (active)
CAEVVTSTWTAGNASASA [HC2258] | 2.11 | -0.469 (inactive) | 0.353 (inactive)
CARFRRSRRTAGNASASA [FS-2666] | 7.49 (active) | 8.92 (active) | 6.66 (active)
